PubChem BioAssay (NCATS)
Inconclusive results are not listed. Calls of active or inactive are those of the source. Calls come from the whole dose curve; as a rule, active = well fitted curve in the direction sought with a large enough effect; inconclusive = small, poorly fitted or top-dose-only effect, or another doubt; inactive = no such curve, though single readings can be large; an effect the other way counts as inactive or inconclusive.

Assays:
[1] = qHTS to identify inhibitors of the type 1 interferon - major histocompatibility complex class I in skeletal muscle: primary screen against the NCATS Pharmaceutical Collection (AID 1347407);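 note: luminescence of HiBiT knocked into endogenous HLA-B as interferon-induced MHC class I level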
Procedure, shortened: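 A qHTS format is used: 8-point, 1:5 compound series with 46 uM top final concentration, applied alongside 4 ng/ml IFN-beta to HLA-B*08:01-HiBiT knock-in myoblasts. Luminescence is measured after 24 h treatment.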

[2] = qHTS to identify inhibitors of the type 1 interferon - major histocompatibility complex class I in skeletal muscle: primary screen against the NCATS Mechanism Interrogation Plate v5.0 (MIPE) Libary (AID 1347411); note: nearly all actives have a fitted effect of over 65% in size
Procedure, shortened: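 Immortalized human C25cl48 myoblasts with HiBit knocked into endogenous HLA-B*08:01 were stimulated with 4.0 ng/ml IFN-beta and exposed to compounds (11-point 1:3 titration, top 46 uM final) for 24 hrs at 37 C; HiBiT lytic luminescence measured.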

[3] = target: Protein phosphatase 1D (Homo sapiens) (UniProt O15297); assay: RapidFire Mass Spectrometry qHTS Assay for Modulators of WT P53-Induced Phosphatase 1 (WIP1) (AID 1347424);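 note: amount of dephosphorylated VEPPL-S-QETFS peptide product formed by WIP1; series mostly up to about 63 µM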
Procedure, shortened: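 WIP1 (10 nM final) was preincubated 1 h at room temperature with compounds in Tris-HCl pH 7.5, 30 mM MgCl2, TCEP, EGTA, BSA; 2 uM VEPPL-pS-QETFS phosphopeptide was added for 5 min, quenched with formic acid, and dephosphorylated product quantified by RapidFire MS.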

[4] = target: Protein phosphatase 1D (Homo sapiens) (UniProt O15297); assay: Rhodamine-PBP qHTS Assay for Modulators of WT P53-Induced Phosphatase 1 (WIP1) (AID 1347425)
Procedure, shortened: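 WIP1 (5 nM final) was preincubated with compound for 1 hour at room temperature. It then dephosphorylated 10 uM VEPPL-pS-QETFS peptide in Tris-HCl pH 7.5 with 30 mM MgCl2. Released Pi was detected by 10 uM Rh-PBP fluorescence (ex 525/em 598 nm) read at 1-min intervals for 11 min, as delta f1 - f0.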

[5] = Primary qHTS for inhibitors of La Crosse Virus (LACV) - induced cell death in SH-SY5Y cells (AID 1508616);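 note: top concentration of the series differs between compounds; higher means more rescue of cells from virus-induced death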
Procedure, shortened: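 Luminescent ATP readout (ATPLite 1step, 5 min room temperature) measured rescue from LACV-induced death after 6 days of infection at 0.01 MOI; normalized to infected DMSO wells and uninfected DMSO wells.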

[6] = target: Calcium and integrin-binding protein 1 (Homo sapiens) (UniProt Q99828); assay: Primary qHTS for Identification of Calcium Integrin Binding Protein 1 (CIB1) Competitor (AID 1508620);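 note: GST tagged CIB1 binding a fluorescein labelled alphaIIb integrin peptide tracer; top concentration of the series differs between compounds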
Procedure, shortened: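 Fluorescence polarization competition: CIB1-GST (1 uM final) preincubated with compound 15 min at room temperature, then FITC-labeled alphaIIb peptide (100 nM final) added for another 15 min. Polarization read at Ex 480/Em 540.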

Measured: Potency

Calcium and integrin-binding protein 1 (Homo sapiens), sequence (Q99828 whole entry, looked up): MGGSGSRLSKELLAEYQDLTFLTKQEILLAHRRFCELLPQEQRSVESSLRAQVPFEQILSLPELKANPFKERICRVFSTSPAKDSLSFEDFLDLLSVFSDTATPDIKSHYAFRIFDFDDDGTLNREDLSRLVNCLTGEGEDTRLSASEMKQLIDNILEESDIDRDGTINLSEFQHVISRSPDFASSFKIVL
Protein phosphatase 1D (Homo sapiens), sequence (O15297 whole entry, looked up): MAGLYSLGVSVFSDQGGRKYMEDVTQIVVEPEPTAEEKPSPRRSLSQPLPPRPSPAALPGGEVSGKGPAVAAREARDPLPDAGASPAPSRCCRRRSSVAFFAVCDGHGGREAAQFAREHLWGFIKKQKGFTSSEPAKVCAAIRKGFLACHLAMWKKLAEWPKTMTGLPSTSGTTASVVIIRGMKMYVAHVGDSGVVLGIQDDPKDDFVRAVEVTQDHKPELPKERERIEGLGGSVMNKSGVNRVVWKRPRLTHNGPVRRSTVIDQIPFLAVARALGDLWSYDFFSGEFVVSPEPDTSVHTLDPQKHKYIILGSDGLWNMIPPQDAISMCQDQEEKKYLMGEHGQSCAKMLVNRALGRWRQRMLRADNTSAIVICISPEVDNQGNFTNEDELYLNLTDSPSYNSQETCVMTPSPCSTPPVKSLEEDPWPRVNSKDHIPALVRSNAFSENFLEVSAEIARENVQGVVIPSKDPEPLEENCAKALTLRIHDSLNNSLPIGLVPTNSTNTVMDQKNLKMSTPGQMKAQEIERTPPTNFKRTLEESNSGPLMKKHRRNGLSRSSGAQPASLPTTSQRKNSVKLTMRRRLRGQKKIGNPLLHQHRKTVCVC

CN(Cc1cc(Br)cc(Br)c1N)C1CCCCC1
inactive: all assays above

CCOC(=O)c1ccc(C#Cc2ccc3c(c2)C(C)(C)CCS3)nc1
inactive: all assays above

Nc1[nH]c(=O)ncc1F
inactive: all assays above

CC(C)Cn1cnc2c(N)nc3ccccc3c21
inactive: all assays above

COc1ccc(C(=O)CC(=O)c2ccc(C(C)(C)C)cc2)cc1
inactive: all assays above

CC(=O)[C@H]1CC[C@H]2[C@@H]3CC=C4C[C@@H](O)CC[C@]4(C)[C@H]3CC[C@]12C
inactive: all assays above

CCCN[C@H]1CCc2nc(N)sc2C1
not listed: [6]
inactive: all other assays above

CN(CCOc1ccc(CC2SC(=O)NC2=O)cc1)c1ccccn1 (configuration not stated)
inactive: all assays above

COc1ncnc(NS(=O)(=O)c2ccc(N)cc2)c1OC
inactive: all assays above

Cn1c(=O)c2c(ncn2CC(O)CO)n(C)c1=O (configuration not stated)
not listed: [6]
inactive: all other assays above

CCOC(=O)[C@H](CCc1ccccc1)N[C@H]1CS[C@H](c2cccs2)CN(CC(=O)O)C1=O
not listed: [6]
inactive: all other assays above

OC(Cn1cncn1)(Cn1cncn1)c1ccc(F)cc1F
inactive: all assays above

CCOC(=O)c1ccc(OC(=O)CCCCCN=C(N)N)cc1
inactive: all assays above

C[C@]12C=CC(=O)C=C1CC[C@@H]1[C@@H]2C(=O)C[C@@]2(C)[C@H]1CC[C@]2(O)C(=O)CO
inactive: all assays above

NCCCC(O)(P(=O)(O)O)P(=O)(O)O
inactive: all assays above
